Inconclusive results are not listed. Active and inactive are the calls of the source. Unless noted, calls come from the whole dose curve; as a rule, active = well fitted curve in the direction sought with a large enough effect in the repeat runs; inconclusive = weak or mixed curves; inactive = no such curve, though single readings can be large; an effect the other way counts as inactive or inconclusive.
Experiments:
[1] = qHTS assay to identify small molecule agonists of the vitamin D receptor (VDR) signaling pathway - cell viability counter screen (AID 743224); note: series mostly up to about 63 µM; % is set by controls: 0 for no effect and ±100 for the full control effect; nearly all actives have a fitted effect of over 50% in size
Summary of the method: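 Here cell health was gauged by luminescent ATP detection (CellTiter-Glo, 30 min RT) in VDR-bla cells that had been incubated with test compounds for 16 h at 37C and 5% CO2.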

[2] = qHTS assay to identify small molecule antagonists of the vitamin D receptor (VDR) signaling pathway - cell viability counter screen (AID 743225); note: % is set by controls: 0 for no effect and ±100 for the full control effect; nearly all actives have a fitted effect of over 50% in size
Summary of the method: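 Cytotoxicity counter screen read by CellTiter-Glo luminescence (30 min, room temperature) in the same wells as the VDR-bla antagonist readout. HEK 293T VDR-UAS-bla cells had 16 h at 37C with compound and 3 nM (final) 1-alpha,25-dihydroxyvitamin D3, then 2 h with FRET substrate.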

[3] = qHTS assay to identify small molecule agonists of the NFkB signaling pathway (AID 1159509; active = well fitted curve in the direction sought with a large enough effect in the signal ratio in the repeat runs, not every such curve was filed as active; the % refers to the signal ratio; note: series mostly up to about 61 µM; % is set by controls: 0 for no effect and ±100 for the full control effect)
Summary of the method: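 NFkB-bla ME-180 cells with a beta-lactamase reporter under an NF-kB response element were plated overnight, treated with compounds in DMSO for 5 hr at 37 C, then loaded with FRET substrate for 1.5 hr at room temperature.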

[4] = qHTS assay to identify small molecule agonists of the endoplasmic reticulum stress response signaling pathway (AID 1159516; active = well fitted activation curve with a large enough effect in the signal ratio in the repeat runs, not every such curve was filed as active; the % refers to the signal ratio; note: % is set by controls: 0 for no effect and ±100 for the full control effect)
Summary of the method: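 Reporter HeLa cells (ESRE-beta-lactamase) underwent 5 hr compound incubation at 37 C and 5% CO2 in quantitative HTS format. Detection followed 2 hr of FRET substrate loading at room temperature.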

[5] = qHTS assay to identify small molecule antagonists of the retinoid-related orphan receptor gamma (ROR-gamma) signaling pathway - cell viability counter screen (AID 1159520); note: % is set by controls: 0 for no effect and ±100 for the full control effect; nearly all actives have a fitted effect of over 50% in size
Summary of the method: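 Tet-on ROR gamma CHO cells (1,000/well) were plated 4 hr, given compounds in DMSO for 2 hr at 37 C, then induced with 1 uM final doxycycline for 16 hr. Viability was read as ATP by CellTiter-Glo luminescence after 30 min.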

[6] = qHTS assay to identify small molecule agonists of the AP-1 signaling pathway - cell viability counter screen (AID 1159525; calls by dose curve; note: nearly all actives have a fitted effect of over 55% in size)
Summary of the method: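 ME-180 AP-1-bla, 2500 cells/well, Opti-MEM + 0.5% dialyzed FBS; overnight 37 °C; cpd 15-pt titration, 5 h 37 °C; CellTiter-Glo 30 min RT; luminescence read; normalised to TOAB and DMSO controls.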

[7] = qHTS assay to identify small molecule agonists of the AP-1 signaling pathway (AID 1159526; calls by dose curve; note: % is set by controls: 0 for no effect and ±100 for the full control effect)
[8] = qHTS assay to identify small molecule agonists of the endoplasmic reticulum stress response signaling pathway - cell viability counter screen (AID 1159517; calls by dose curve;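 note: HeLa cells carrying an ER stress response element beta-lactamase reporter; series mostly up to about 61 µM; % is set by controls: 0 for no effect and ±100 for the full control effect; nearly all actives have a fitted effect of over 50% in size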)
Summary of the method: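 Luminescence readout: CellTiter-Glo, 30 min RT, same wells as the ESRE-bla reporter read. HeLa ESRE-bla, 1,500 cells/well, o/n 37 C; cpd 5 hr 37 C/5% CO2.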

[9] = biological target: Nuclear receptor ROR-gamma (Homo sapiens) (UniProt P51449); test: qHTS assay to identify small molecule antagonists of the retinoid-related orphan receptor gamma (ROR-gamma) signaling pathway (AID 1159521)
Summary of the method: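 Antagonist read-out: drop in luminescence (ONE-Glo) from an RORE-LUC reporter in CHO cells with doxycycline-inducible ROR-gamma; 2 hr compound pretreatment, 1 uM doxycycline, 16 hr incubation at 37 C.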

O=C(OCc1ccccc1)C(=O)OCc1ccccc1
inactive: Potency [1] | outcome [2] | outcome [3] | outcome [4] | outcome [5] | outcome [6] | outcome [7]

CN(CCOc1ccc(NS(C)(=O)=O)cc1)CCc1ccc(NS(C)(=O)=O)cc1
inactive: outcome [3] | outcome [4] | Potency [8] | outcome [5] | outcome [6] | outcome [7]

CCC(C)NC(N)=O (stereo unspecified)
inactive: Potency [1] | outcome [2] | outcome [3] | outcome [4] | Potency [8] | outcome [5] | outcome [9] | outcome [6] | outcome [7]

Nc1ccc2cc(S(=O)(=O)O)cc(O)c2c1
inactive: Potency [1] | outcome [2] | outcome [3] | outcome [4] | Potency [8] | outcome [5] | outcome [9] | outcome [6] | outcome [7]

CCc1ccc(C=O)cc1
inactive: Potency [1] | outcome [2] | outcome [3] | outcome [4] | Potency [8] | outcome [9] | outcome [7]

CCCCCCCCC(=O)Cl
inactive: Potency [1] | outcome [2] | outcome [3] | outcome [4] | Potency [8] | outcome [5] | outcome [9] | outcome [7]

Cc1cccc(C)c1OCC(C)N (stereo unspecified)
inactive: outcome [2] | outcome [3] | Potency [8] | outcome [5] | outcome [6] | outcome [7]

COc1cc2c(cc1OC)C(=O)CC2
inactive: Potency [1] | outcome [2] | outcome [3] | outcome [4] | outcome [5] | outcome [9] | outcome [6] | outcome [7]

C=Cc1ccccn1
inactive: Potency [1] | outcome [2] | outcome [3] | outcome [4] | Potency [8] | outcome [5] | outcome [6] | outcome [7]

ClCCCl
inactive: Potency [1] | outcome [2] | outcome [3] | Potency [8] | outcome [5] | outcome [9] | outcome [6] | outcome [7]

Cc1ccc(C=O)cc1C
inactive: Potency [1] | outcome [2] | outcome [3] | outcome [4] | Potency [8] | outcome [5] | outcome [9] | outcome [6] | outcome [7]

CC1(C)S[C@@H]2[C@H](N=CN3CCCCCC3)C(=O)N2[C@H]1C(=O)O
inactive: Potency [1] | outcome [2] | outcome [3] | outcome [4] | outcome [5] | outcome [6] | outcome [7]

Cc1cccc2nccnc12
inactive: Potency [1] | outcome [2] | outcome [3] | outcome [4] | Potency [8] | outcome [5] | outcome [9] | outcome [7]

CNS(=O)(=O)CCc1ccc2[nH]cc(C3CCN(C)CC3)c2c1
inactive: Potency [1] | outcome [2] | outcome [3] | outcome [4] | outcome [5] | outcome [9] | outcome [6] | outcome [7]

CCO[Si](CCCS)(OCC)OCC
inactive: Potency [1] | outcome [2] | outcome [3] | outcome [4] | outcome [9] | outcome [6] | outcome [7]

CCCCCCCC/C=C\CCCCCCCC(=O)OCCCC
inactive: Potency [1] | outcome [2] | outcome [3] | outcome [4] | Potency [8] | activity change, negative = inhibition [9] 12% [at 19 µM] | viability change, negative = cytotoxic [6] -3.05% [at 15.8 µM] | activation [7] -1.59% [at 15.8 µM]

O=C(/N=N/C(=O)OCc1ccccc1)OCc1ccccc1
inactive: Potency [1] | outcome [2] | outcome [3] | outcome [4] | Potency [8] | outcome [5] | outcome [9] | outcome [6] | outcome [7]

COc1ccc2c(c1OC)C(=O)O[C@@H]2[C@H]1c2c(cc3c(c2OC)OCO3)CCN1C
inactive: Potency [1] | outcome [2] | outcome [3] | outcome [4] | outcome [5] | outcome [9] | outcome [6] | outcome [7]

COCCOC(=O)C1=C(C)NC(C)=C(C(=O)OC(C)C)C1c1cccc([N+](=O)[O-])c1 (stereo unspecified)
inactive: outcome [2] | outcome [3] | outcome [4] | Potency [8] | outcome [5] | outcome [9] | outcome [6] | outcome [7]

COC(=O)CCCCCCCC(=O)OC
inactive: outcome [2] | outcome [3] | Potency [8] | outcome [5] | outcome [9] | outcome [6] | outcome [7]

O=C(O)CCSSCCC(=O)O
inactive: Potency [1] | outcome [2] | outcome [3] | Potency [8] | outcome [5] | outcome [6] | outcome [7]

CCCCCCCCCCCCCC
inactive: Potency [1] | outcome [2] | outcome [3] | outcome [5] | outcome [9] | outcome [6] | outcome [7]

COc1cc2c(cc1OC)[C@@H]1CC(=O)[C@@H](CC(C)C)CN1CC2
inactive: Potency [1] | outcome [2] | outcome [3] | Potency [8] | outcome [5] | outcome [9] | outcome [6] | outcome [7]

C=C(C)C(=O)OCC(C)(C)COC(=O)C(=C)C
inactive: Potency [1] | outcome [2] | outcome [3] | outcome [4] | Potency [8] | outcome [5] | outcome [6] | outcome [7]

CC(CO)c1ccccc1 (stereo unspecified)
inactive: Potency [1] | outcome [2] | outcome [3] | outcome [4] | Potency [8] | outcome [5] | outcome [9] | outcome [6] | outcome [7]

Cc1ccc2ccc(Cl)cc2n1
inactive: Potency [1] | outcome [2] | outcome [3] | outcome [4] | Potency [8] | outcome [5] | outcome [9] | outcome [6] | outcome [7]

O=C(CS(=O)Cc1ccco1)NC/C=C\COc1cc(CN2CCCCC2)ccn1 (stereo unspecified)
inactive: Potency [1] | outcome [2] | outcome [3] | Potency [8] | outcome [5] | outcome [9] | outcome [6] | outcome [7]

Source: PubChem BioAssay (Tox21)
